Screening results: PubChem, National Center for Advancing Translational Sciences (NCATS)
SARS PLpro yeast-1 = blocks SARS-CoV papain-like protease in a yeast assay; S. cerevisiae expressing SARS-CoV PLpro, growth rescue; Potency, µM (highest dose often 32.9 µM), for inactives: at the highest dose activity, positive = growth rescue, hits mostly activators; 0.19% of 330,000 active; AID 485353; calls by dose curve; also: potency is read from the fitted curve at half-maximal effect; 0% is about no effect; nearly all actives have a fitted effect of over 55% in size
Sm TGR block = inhibitors of Schistosoma mansoni thioredoxin glutathione reductase. Potency, µM (titrated, usually from 114 µM), without a hit: at the highest dose activity change, negative = inhibition, actives largely listed as inhibitors. purified TGR, DTNB reduction, TNB absorbance 405 nm. 3% of 360,000 active. AID 485364. Q962Y6; also: potency is read from the fitted curve at half-maximal effect; % is scaled to controls: 0 for no effect and ±100 for the full control effect; nearly all actives have a fitted effect of over 60% in size
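First, TGR (20 nM dispensed) and NADPH were mixed with compound. Second, a 15 min room-temperature incubation followed. Third, further NADPH and then DTNB were added to start the reaction. Finally, TNB absorbance was monitored kinetically.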
Pf growth 96h = P. falciparum growth inhibition at 96 hours. P. falciparum luciferase reporter growth, 96 h. Potency, µM (highest dose often 28.7 µM), inactives show top-dose activity change, negative = inhibition, actives largely listed as inhibitors. 6.9% of 320,000 active. AID 504834; also: potency is read from the fitted curve at half-maximal effect; % is scaled to controls: 0 for no effect and ±100 for the full control effect
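Delayed-death screen, second-generation endpoint: infected erythrocytes, 2% hematocrit, 0.05% parasitemia final; 96 hours at 37 C, 5% CO2; luciferase detection reagent; luminescence decrease equals reduced growth.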
AmpC inh detg = inhibitors of E. coli AmpC beta-lactamase with detergent; 0.041% of 370,000 active; Potency, µM (highest dose often 114 µM), for the others: top-dose activity change, negative = inhibition, hits mostly inhibitors; AmpC hydrolysis of nitrocefin, absorbance 480 nm, 0.01% Triton; P00811; AID 485294;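 also: potency is read from the fitted curve at half-maximal effect; 0% = no-compound wells and -100% = no-enzyme wells; nearly all actives have a fitted effect of over 25% in size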
Target sequence (P00811 whole entry, looked up): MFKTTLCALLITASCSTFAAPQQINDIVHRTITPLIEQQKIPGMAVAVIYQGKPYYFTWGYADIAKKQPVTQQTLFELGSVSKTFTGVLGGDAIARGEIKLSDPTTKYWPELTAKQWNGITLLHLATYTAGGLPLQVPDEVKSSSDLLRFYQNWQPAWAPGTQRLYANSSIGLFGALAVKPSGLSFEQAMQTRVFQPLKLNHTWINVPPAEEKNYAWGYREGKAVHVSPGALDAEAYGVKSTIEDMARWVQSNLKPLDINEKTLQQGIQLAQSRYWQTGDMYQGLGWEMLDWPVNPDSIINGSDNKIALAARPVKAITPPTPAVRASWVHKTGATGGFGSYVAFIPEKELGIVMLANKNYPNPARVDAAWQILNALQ
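20 mM phosphate pH 7.0 + 0.01% (detergent screen) or 0.0001% Triton X-100; 5.3 nM AmpC reagent; cpd preinc 15 min RT; nitrocefin (800 uM stock) to start; A480 q20 s × 4 min; Activity was normalised to no-enzyme and no-compound control wells.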
AmpC inh no detg = inhibitors of E. coli AmpC beta-lactamase without detergent | AmpC nitrocefin hydrolysis, absorbance 480 nm, 0.0001% Triton | AID 485341 | 0.52% of 330,000 active | P00811 | Potency, µM (top dose mostly 57.1 µM), inactives show at the top dose activity change, negative = inhibition, actives largely listed as inhibitors;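 also: potency is read from the fitted curve at half-maximal effect; plate controls were no compound for no effect and no enzyme for full effect; nearly all actives have a fitted effect of over 20% in size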
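20 mM phosphate pH 7.0 + 0.01% (detergent screen) or 0.0001% Triton X-100; 5.3 nM AmpC reagent; cpd preinc 15 min RT; nitrocefin (800 uM stock) to start; A480 q20 s × 4 min; Activity was normalised to no-enzyme and no-compound control wells.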
Pf growth 48h = P. falciparum growth inhibition at 48 hours (one generation). P. falciparum luciferase growth in erythrocytes, 48 h. AID 504832. Potency, µM (series often up to 28.7 µM), for the others: at the top dose activity change, negative = inhibition, usual class: inhibitors. 5.9% of 310,000 active; also: potency is read from the fitted curve at half-maximal effect; % is scaled to controls: 0 for no effect and ±100 for the full control effect
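A one-generation exposure of luciferase-tagged malaria parasites in RPMI 1640/Albumax erythrocyte culture, 37 C and 5% CO2. Inhibition is inferred from decreased luminescence after adding detection reagent.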
SARS PLpro yeast-2 = Rescues yeast growth by inhibiting SARS-CoV PLpro | shares compounds with SARS PLpro yeast-1 | yeast expressing SARS-CoV PLpro, growth phenotype rescue | calls only | 19% of 1,000 active | AID 652038; call rule not given here
Starred values were filed as active, the others as inactive; i = inactive; ? = inconclusive; . = no result shown; + = active, no number; [ ] = dose if it differs, or a comment. The list is not random: actives were taken first. Their share in the collection is about 12%. Unless noted, calls follow the shape of the dose curve; as a rule, active = well fitted curve in the direction sought with a large enough effect; inconclusive = small, poorly fitted or top-dose-only effect, or another doubt; inactive = no such curve, though single readings can be large; an effect the other way counts as inactive or inconclusive.

SMILES	SARS PLpro yeast-1	Sm TGR block	Pf growth 96h	AmpC inh detg	AmpC inh no detg	Pf growth 48h	SARS PLpro yeast-2
O=C(Nc1ccc(S(=O)(=O)Nc2ccccc2F)cc1)N1CCCCC1	?	-3%	?	7%	-14%	25%	+
NC(=O)N/N=C\c1cc(Br)ccc1O	10%	-13%	17%	-6%	-15%	-15%	.
CCN1C(=NCc2ccccc2)N[C@@H](c2ccccc2)[C@H](C(=O)OC)[C@H]1C	?	8%	?	?	-14%	?	i
CCSc1ncc(Cl)c(C(=O)Nc2ccc(S(=O)(=O)Nc3nccc(C)n3)cc2)n1	.	3%	.	21%	.	.	.
Cc1cccc(C)c1NC(=S)NN1CCN(C)CC1	?	-6%	2%	0%	-18%	.	+
C/C(=N\NC(=O)c1cc(-c2cccnc2)nc2ccccc12)c1ccc(O)cc1O	?	-10%	?	-4%	-11%	9.3µM*	i
Cc1cccc2cc(COC(=O)c3cccs3)c(=O)[nH]c12	3.2µM*	-1%	1%	-4%	-7%	22%	i
COc1ccc(/C=N/NC(N)=S)cc1OC(=O)c1ccccc1	11µM*	-4%	3%	-7%	-51%	.	i
C=CCc1c(C)c(C#N)c2nc3ccccc3n2c1NCCN(C)C	-17%	-30%	?	?	-12%	?	.
COc1cc(NC(=O)Cn2c(C)cc3ccccc3c2=O)cc(OC)c1OC	13µM*	-16%	29%	9%	-19%	0%	i
COc1ccc(NC(=O)CSc2nc(-c3ccccc3)nc3c2Cc2c(CO)cnc(C)c2O3)cc1Cl	.	?	.	-5%	.	.	.
Cc1ccc(O)c(N=NC2=C(O)CC(C)(C)CC2=O)c1	18µM*	-19%	?	0%	-16%	?	+
COC1(C(F)(F)F)NC(=O)N(c2ccc(F)cc2)C1=O (centres undefined)	.	0%	.	1%	.	.	.
COC(=O)c1cc2c(cc1NC(=O)c1cnn(-c3ccccc3)c1-n1cccc1)OCO2	.	1%	.	15%	.	.	.
Cc1ccc(-c2cn3c(n2)sc2cc(C(=O)NCCC4=CCCCC4)ccc23)c(C)c1	.	-11%	.	4%	.	.	.
CCOc1ccc(NC(=O)Cn2c(=O)n(Cc3nc(-c4ccccc4)no3)c(=O)c3ccccc32)cc1	.	3%	.	-2%	.	.	.
COc1ccccc1CC(=O)Nc1ccc(NC(=O)c2cccs2)cc1	-4%	2%	?	1%	-6%	-3%	.
CNC(=O)c1ccc(-c2sc3nc(N4CCOCC4)c4c(c3c2N)CC(C)(C)OC4)o1	3%	-15%	?	-13%	4%	?	.
CCc1ccc(NC(=O)Cn2cc([N+](=O)[O-])nc2C)cc1	0%	-22%	?	?	-17%	7%	.
Cc1ccc(S(=O)(=O)NCCC(=O)NCc2ccc3c(c2)OCO3)cc1C	16µM*	5%	2%	?	-32%	.	i
CC(C)c1cccc(O)c(=O)c1	?	?	3.3µM*	?	-7%	2.9µM*	i
Cc1cc(C)cc(NC(c2cccc(Cl)c2)c2nnc(-c3ccccc3)o2)c1 (centres undefined)	.	1%	.	3%	.	.	.
CCCC(=O)NCc1ccccc1Cl	0%	.	26%	3%	-18%	-3%	.
CSc1ccccc1NC(=O)COC(=O)/C=C/c1ccco1	-5%	.	.	.	-15%	.	.
O=C(Cc1cnn(-c2ccccc2)c1)c1ccc(O)c(O)c1O	?	?	9%	0%	-55%	.	i
SMILES	SARS PLpro yeast-1	Sm TGR block	Pf growth 96h	AmpC inh detg	AmpC inh no detg	Pf growth 48h	SARS PLpro yeast-2
CCn1ccnc1C(O)(c1ccccc1)c1ccccc1	1%	1%	72%	?	-19%	3%	.
CCc1sc(NC(=O)C(C)C)nc1-c1ccccc1	-2%	6%	0%	1%	-16%	-13%	.
NC(=S)N/N=C/c1ccc2ccccc2c1	5.6µM*	-14%	?	-6%	-14%	-15%	+
Cc1ccc([N+](=O)[O-])cc1S(=O)(=O)Nc1cccc(-c2ccc(N3CCCC3)nn2)c1	11µM*	1%	27%	-5%	-16%	41%	i
Cc1ccccc1NC(=O)n1ncc2cc(Cl)ccc21	-2%	-8%	-29%	-3%	-6%	35%	.
Cn1c(NCc2ccccc2F)nc2ccccc21	.	1%	.	6%	.	.	.
COCC1CCCCN1Cc1cn(-c2ccccc2)nc1-c1ccc2c(c1)OCO2 (centres undefined)	-1%	-21%	?	4%	1%	?	.
NS(=O)(=O)c1ccc(CCNC(=O)COC(=O)CC(c2ccccc2)c2ccccc2)cc1	-1%	-1%	-37%[1.15 µM]	7%	-5%	-13%	.
COc1ccc(/C=C/C(=O)N2CCC(c3nc4ccccc4o3)CC2)cc1OC	.	-6%	.	16%	.	.	.
COc1ccc(Cc2nnc(N/N=C/c3ccc(O)cc3O)[nH]c2=O)cc1OC	6.3µM*	8%	?	5%	-13%	4.1µM*	i
COc1ccc(S(=O)(=O)NCCN2CCOCC2)c2ccccc12	20µM*	1%	16%	-11%	-7%	22%	i
COC(=O)c1ccc2c(=O)n(NC(=O)C(c3ccccc3)c3ccccc3)c(=S)[nH]c2c1	?	-8%	-17%	?	-49%	.	i
N=c1sc2ccccc2n1-c1ccccc1	1%	-11%	-13%	-4%	-2%	-5%	.
CN1Cc2c(N3CCOCC3)nc3sc(C#N)c(N)c3c2CC1(C)C	1%	-6%	?	-1%	-12%	?	.
O=C(NCc1ccccc1)NC(=O)c1ccccc1F	-9%	5%	?	-12%	-26%	60%	.
Cc1cc([N+](=O)[O-])nn1CC(=O)N1CCCc2ccccc21	16µM*	-15%	?	-5%	-12%	14%	i
NC(=S)N/N=C/C=C/c1ccccc1	1.6µM*	-4%	?	-5%	-20%	?	+
CCOC(=O)CN1C(=O)S/C(=C\c2ccc(-c3ccc(C(=O)O)c(Cl)c3)o2)C1=O	0%	-28%	-18%	0%	-13%	?	.
